# Screens from PubChem BioAssay.
# Only some compounds are listed: those with a hit (about 1.6% of all), similar ones and a draw of the others.
# DSG3 Ab inh – blocks pemphigus antibody binding to human desmoglein-3. DSG3-coupled beads, scFv-anti-DSG3-GFP binding, flow cytometry; hits give low values. binding (percent of control), % at 10 µM. 0.48% of 310,000 active;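 active = binding more than 3 SD below its plate's average and above zero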;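 note: hits lower antibody fragment binding to DSG3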
# JMJD2C inh – inhibitors of human GASC-1 (JMJD2C) demethylase; Q9H3R0; GST-JMJD2C(1-420) H3K9me3 demethylation, DELFIA europium; inhibition, % at 2.35 µM; 0.069% of 330,000 active; AID 2099;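 active = more than half of a compound's replicate wells show inhibition beyond 50%, single wells judged on their own value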;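 note: signal counts dimethyl H3K9 product captured on neutravidin plate; 0% = median of DMSO wells and 100% = 0.3 times that DMSO median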
# VLA-4 inh – inhibition in a human VLA-4 binding assay | P13612 | VLA-4 expressing cells, ligand binding flow cytometry | inhibition, % (about 7 µM as worked out from the volumes in the protocol) | 0.2% of 330,000 active | AID 2557; in the data active = inhibition above about 50%
# PREPL inh – inhibits the human prolyl oligopeptidase-like enzyme | Q4J6C6 | recombinant PREPL, fluorescence polarization activity-based probe | inhibition, % at 5.96 µM | 0.68% of 320,000 active; in the data active = inhibition above about 43%;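 note: 0% = enzyme with DMSO and 100% = wells lacking enzyme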
# GRK2 inh – blocks RNA aptamer binding to human GRK2; inhibition of aptamer binding, % at 10 µM; 0.59% of 330,000 active; AID 488847; P25098; bead flow cytometry, FAM-aptamer displacement from GRK2;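 active = inhibition of aptamer binding above 40%, roughly 3 SD of noise, on plates passing a quality check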;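 note: median bead fluorescence of bound FAM aptamer so fluorescent compounds give negative values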
# Target sequence (P25098 whole entry, looked up): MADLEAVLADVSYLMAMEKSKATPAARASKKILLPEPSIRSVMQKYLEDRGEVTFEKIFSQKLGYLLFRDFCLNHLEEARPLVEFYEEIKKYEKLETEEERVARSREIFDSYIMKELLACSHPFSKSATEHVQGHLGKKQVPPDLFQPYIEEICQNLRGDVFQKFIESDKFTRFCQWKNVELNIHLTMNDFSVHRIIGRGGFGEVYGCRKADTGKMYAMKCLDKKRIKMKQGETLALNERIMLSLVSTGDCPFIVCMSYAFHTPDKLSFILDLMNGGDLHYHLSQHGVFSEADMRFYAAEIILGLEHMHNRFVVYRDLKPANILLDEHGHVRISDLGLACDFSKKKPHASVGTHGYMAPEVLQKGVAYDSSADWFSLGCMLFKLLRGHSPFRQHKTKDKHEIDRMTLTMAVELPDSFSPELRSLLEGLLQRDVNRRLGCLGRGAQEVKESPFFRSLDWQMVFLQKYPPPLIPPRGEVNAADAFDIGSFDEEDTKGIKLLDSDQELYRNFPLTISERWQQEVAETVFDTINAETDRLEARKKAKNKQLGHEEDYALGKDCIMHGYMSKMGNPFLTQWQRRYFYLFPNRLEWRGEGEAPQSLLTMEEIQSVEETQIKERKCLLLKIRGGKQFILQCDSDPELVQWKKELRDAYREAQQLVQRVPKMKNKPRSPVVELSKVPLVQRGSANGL
# The depositor's hits bear a star; . = not tested or not shown.
SMILES,DSG3 Ab inh,JMJD2C inh,VLA-4 inh,PREPL inh,GRK2 inh
CNc1ccc2c3c(cccc13)C(=O)N(C)C2=O,98,3,-14,64*,4
COc1ccc2[nH]c3c(c2c1)CCN1C(=O)C(CC(=O)NCc2cccc(C(F)(F)F)c2)C[C@H](C(=O)N2CCCCC2)[C@@]31C (stereo partly drawn),79*,.,.,.,1
Nc1c(Cl)ncnc1NCc1cccnc1,92,55*,6,-1,3
O=c1[nH]nc(Cc2ccccc2)c2ccccc12,95,7,6,-10,0
COc1ccc(N2CCN(C(=O)COC(=O)/C=C/c3ccc(OC(F)F)cc3)CC2)cc1,90*,0,-12,13,0
[O-][n+]1c2ccccc2c2n1CCN1CCOC21c1ccc(Cl)cc1 (stereo not drawn),100,-1,8,8,0
COC(=O)C(C(=O)OC)c1ccc(NC(=O)c2cccc(Cl)c2)cc1,85*,3,6,2,0
Cc1oc(-c2ccc(Cl)cc2)nc1CS(=O)CC(=O)NCCCN(C)C1CCCCC1 (stereo not drawn),.,-18,8,57*,0
Cc1cc(OCC(=O)NC2CC(C)(C)NC(C)(C)C2)c2c(C)cc(=O)oc2c1,106,0,25,1,2
Cc1cc(C)c(Nc2cc(S(=O)(=O)O)c(N)c3c2C(=O)c2ccccc2C3=O)c(C)c1,91,17,14,57*,1
Cc1csc(SCC(=O)Nc2ccccn2)n1,.,-23,2,9,2
Cc1nc2cc(C(=O)OCC(=O)NC34CC5CC(CC(C5)C3)C4)ccc2n1-c1ccccc1,100,-8,1,0,41*
CCO[C@H]1OC(C(N)=O)=C[C@@H](C2CC2)[C@@H]1CCCO,.,3,-5,2,0
O=C(Nc1nccs1)c1ccc(-c2cccc([N+](=O)[O-])c2)o1,64*,-20,19,1,0
CC1=C(C(N)=O)C(c2cccs2)n2ncnc2N1 (stereo not drawn),89,-2,0,11,0
CC12C(=O)N(c3cccc4cccnc34)C(=O)C1C1C=CC2C1 (stereo not drawn),104,-189,22,2,2
CCOc1ccccc1NC(=O)Cn1c(=O)oc2ccccc21,104,-5,0,14,1
Cc1cc(C(=O)CN2C(=O)C(=O)N(CCC3=CCCCC3)C2=O)c(C)n1C,98,2,3,15,4
Cn1c2ccc(F)cc2c2ncn(Cc3ccco3)c(=O)c21,102,2,.,5,1
O=C(O)CCCC[C@@H]1SC[C@@H]2NC(=O)N[C@@H]21,99,96*,-19,0,0
CC(=O)Nc1ccc(S(=O)(=O)N2CCCC2C(=O)Nc2ccc3c(c2)OCCO3)cc1 (stereo not drawn),101,-16,6,7,1
O=C(c1cc2cc3ccc(Cl)cc3nc2o1)N1CCN(Cc2ccc3c(c2)OCO3)CC1,59*,.,.,.,.
CCOC(=O)Cc1nnc(Nc2ccc(C(=O)NC)cc2)c2ccccc12,.,5,-4,-5,1
CCCCN(C)CCN1C(=O)C2C(C(=O)Nc3cccc(OC)c3)C3C=CC2(O3)C1C(=O)NC1CCCCC1C (stereo not drawn),118,12,5,15,0
CC(C)(C)c1cc(NCc2ccccn2)n2ncc(-c3ccc(Cl)cc3)c2n1,110,-2,-9,17,.
SMILES,DSG3 Ab inh,JMJD2C inh,VLA-4 inh,PREPL inh,GRK2 inh
O=C(Cn1cnc2ccccc2c1=O)c1ccc(OC(F)F)cc1,39*,-8,-18,1,1
O=c1cc(-c2ccc([N+](=O)[O-])cc2)nc2cc(-c3ccc(Cl)cc3)[nH]n12,.,-20,-3,3,58*
O=C1C=C(NCc2ccc3c(c2)OCO3)CC(c2ccccc2)C1 (stereo not drawn),.,61*,6,-1,2
C[C@H](CO)N1C[C@H](C)[C@@H](CN(C)Cc2ccccc2)OCc2cnnn2CCCC1=O,91*,.,.,.,.
N=c1oc2ccc3ccccc3c2cc1C(N)=S,80*,-8,-12,10,1
COc1cc2c(cc1NC(=S)Nc1cccc(C)c1)oc1ccccc12,105,-6,-8,44*,0
COC(=O)c1ccc(NC(=O)c2cc(-c3ccccn3)nc3ccccc23)cc1,4.9*,6,0,0,1
COc1ccc(S(=O)(=O)NC(C(=O)OCC(=O)Nc2ccc(N3CCOCC3)cc2)C(C)C)cc1 (stereo not drawn),107,.,.,.,.
CCN(CC)S(=O)(=O)c1ccc2c(c1)N(CC(=O)Nc1cccnc1Cl)C(=O)CO2,100,31,32,2,0
O=C(Nc1cccnc1)c1ccc([N+](=O)[O-])s1,104,-7,19,10,7
CCOc1c(OC(C)=O)ccc(/C=C2\N=C(SCC)SC2=O)c1[N+](=O)[O-],94,0,11,5,100*
O=S(=O)(c1ccccc1)N1CCN(Cc2ccccc2)c2ccccc21,119,.,.,.,.
COc1ccc(C2=Nn3c(nnc3-c3ccccc3F)SC2)cc1OC1CCOC1 (stereo not drawn),82*,5,-1,18,2
N#CC1=C(S)N(c2ccc(F)cc2)C(c2ccco2)NC1=O (stereo not drawn),108,1,1,-6,0
Cc1ccc(CN2CCN(Cc3ccc(OC(C)C)cc3)CC2CCO)o1 (stereo not drawn),94,67,7,1,2
Cc1cc2cc(CNC(=O)c3cc4ccccc4o3)ccc2n1C,.,.,-11,65*,87*
C[C@]12c3[nH]c4ccc(Cl)cc4c3CCN1C(=O)[C@@H](CC(=O)NCc1cccc(C(F)(F)F)c1)C[C@@H]2C(=O)N1CCCCC1,99,.,.,.,0
CCCCn1c(=O)[nH]c(=O)c2c1nc(-c1cc(Cl)c(OC)c(OC)c1)n2C,108,52*,-3,1,1
CC1CCN(S(=O)(=O)c2ccc3c(c2)c(=O)c(C(=O)NCc2ccco2)cn3C)CC1,107,2,-2,3,3
O=C(CSc1nc(-c2ccccc2Cl)ns1)NCc1ccc2c(c1)OCO2,75*,-1,34,0,0
O=C1CN(C(=O)c2ccccc2F)C(c2ccc(F)cc2)c2cc(Br)ccc2N1 (stereo not drawn),89,-37,0,11,17
O=C(COc1ccc(C(=S)N2CCOCC2)cc1Cl)Nc1ccccc1Cl,83*,-1,14,8,0
CCOc1ccc(NC(=O)c2cccc(-n3cccc3)c2)cc1S(=O)(=O)N1CCOCC1,73,-8,-13,19,43*
COc1ccc(CCNC(=O)c2cc([N+](=O)[O-])ccc2N2CCOCC2)cc1,100,-1,18,6,3
O=C(O)CCc1ccc(S(=O)(=O)Nc2cc(C(F)(F)F)ccc2N2CCCC2)cc1,98,.,.,.,.
